Efflux pump inh = antifungal efflux pump inhibition, Nile Red retention | S. cerevisiae Candida pump triplex | inhibition, % at 10 µM | actives 0.44% (n = 330,000) | AID 485275;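 active = plate passing quality check with inhibition over a set limit, or well fluorescence over plate mean plus 4 SD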;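 note: Nile Red retained in pooled yeast measured as flow cytometry median fluorescence; higher means more Nile Red kept so more efflux inhibition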
Bfl-1 A1 inh = inhibitors of the anti-apoptotic protein A1, read as caspase activation | MEF A1-2A-BIM cells, Caspase-Glo 3/7 luminescence, 3 h; percent of clofoctol response, vehicle zero | caspase activation, % (concentration not given with the values) | actives 0.066% (n = 330,000) | AID 2462;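 active = over half of replicate activation scores above 10%, or exactly half above 10 with the replicate mean above 10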
Mot1-301 SUMO = blocks SUMOylation pathway, rescuing yeast Mot1-301 growth. actives 1% (n = 320,000). growth rescue, % at 18.8 µM. S. cerevisiae Mot1-301 growth rescue, ATP luminescence, 38.5C; percent above DMSO median, 100 means doubled;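 active = every valid replicate shows activation above 250% relative to neutral control wells; inactive = the rest, any valid replicate at or below 250%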
VLA-4 inh = inhibition in a human VLA-4 binding assay; P13612; VLA-4 expressing cells, ligand binding flow cytometry; inhibition, % (about 7 µM as worked out from the volumes in the protocol); actives 0.2% (n = 330,000); AID 2557; in the data active = inhibition above about 50%
ALR inh = inhibitors of human sulfhydryl oxidase ALR. inhibition, % (no concentration beside the values). P55789. purified ALR, DTT oxidation, H2O2 HRP-luminol luminescence. actives 3.8% (n = 290,000);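 active = mean replicate inhibition above about 79%, with every replicate also reaching it, limit read from the data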
Target sequence (P55789 whole entry, looked up): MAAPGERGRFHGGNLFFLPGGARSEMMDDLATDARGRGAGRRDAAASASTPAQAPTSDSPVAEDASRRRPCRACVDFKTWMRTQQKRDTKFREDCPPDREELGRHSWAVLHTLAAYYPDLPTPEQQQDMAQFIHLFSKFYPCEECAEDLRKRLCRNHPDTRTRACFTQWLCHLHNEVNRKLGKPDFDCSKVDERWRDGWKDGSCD
AHR act = activates the human aryl hydrocarbon receptor; P35869; AHR-responsive luciferase reporter cells, luminescence; activation, % at 5 µM; actives 2.5% (n = 320,000); AID 2796; in the data active = activation above about 47%
Numbers stand for hits; n = inactive; u = inconclusive; x = no result shown. Only some compounds are listed: those with a hit (about 7.2% of all), similar ones and a draw of the others.

SMILES | Efflux pump inh | Bfl-1 A1 inh | Mot1-301 SUMO | VLA-4 inh | ALR inh | AHR act
CCOC(=O)CSc1nnc(C)c(=O)[nH]1 | n | n | n | n | n | n
COc1ccc(C(=O)N2CCN(Cc3nc(CC4CC4)no3)CC2)cc1 | n | n | x | n | n | n
COc1ccc(OC)c(CN2CCN(C(=O)c3cccc(S(=O)(=O)Nc4ccc(C)cc4)c3)CC2)c1 | n | n | x | n | x | n
O=C(Nc1nc(-c2ccc(S(=O)(=O)N3CCOCC3)cc2)cs1)c1ccccc1 | n | n | n | n | n | n
COCc1ccc(C(=O)NC(C)c2cnn(-c3ccccc3C)c2C)o1 (centres undefined) | n | n | n | n | x | n
O=C(Nc1ccc(Cl)cc1)C1CCN(C(=O)c2cccs2)CC1 | n | n | n | n | n | n
COc1ccc(C2SCC(=O)N2c2ccc(F)cc2)cc1 (centres undefined) | n | n | n | n | 99 | n
COc1cc(NS(=O)(=O)c2ccc(NC(=O)COc3ccccc3C)cc2)nc(OC)n1 | n | n | n | n | 98.8 | n
c1ccc2cc(OCCCn3ccnc3)ccc2c1 | n | n | n | n | n | n
Clc1ccc(/C=N/N2CCCCC2)cc1 | n | n | n | n | n | n
C=CCn1c(SCC(=O)Nc2ccc(F)cc2)nc2ccccc2c1=O | n | n | n | n | n | n
C#CCOCCOCCOCCNc1nc(N2CCN(C(=O)CCCCCCCCCCNC(=O)[C@H]([C@@H](C)CC)n3cc(CCCCCN)nn3)CC2)nc(N2CCN(C(=O)CCCCCCCCCCNC(=O)[C@@H]([C@H](C)CC)n3cc(CCCCCN)nn3)CC2)n1 | n | 6.6 | n | n | n | n
Oc1ccc(/C=N/N2CCCCC2)cc1O | n | n | n | n | 99 | n
O=C(c1ccc(F)cc1)N1CCN(C2CCC(c3ccccc3)CC2)CC1 (centres undefined) | n | n | n | n | n | n
O=S(=O)(c1cccc(-c2n[nH]c(=S)n2-c2ccccc2Cl)c1)N1CCOCC1 | n | n | n | n | 99 | n
O=C(NNC(=O)c1ccc2c(=O)n3c(nc2c1)CCC3)c1ccc(F)cc1 | n | n | n | n | n | 60
c1coc(CSSCc2ccco2)c1 | n | n | n | n | 98.3 | n
N/C(=N\OC(=O)c1ccc2c(c1)OCO2)c1cccnc1 | n | n | n | n | n | 67
COc1ccc(-n2c(Cc3cccn3C)nnc2SCC(=O)Nc2cccc(C)c2C)cc1 | n | n | n | n | 89 | n
Cc1cc(C(=O)NNC(=O)CCN2CCN(c3ccccc3)CC2)c2ccccc2n1 | n | n | n | n | 98 | n
COc1ccc(N(CC(=O)Nc2ccc(S(=O)(=O)N3CCOCC3)cc2)S(=O)(=O)c2ccc(F)cc2)cc1 | n | n | n | n | n | n
COc1ccccc1CNC(=O)CN(c1ccc(C)cc1)S(=O)(=O)c1c(C)noc1C | n | n | n | n | n | n
c1cn2cc(-c3ccc4c(c3)OCO4)nc2s1 | n | x | n | n | 95 | n
C/C(=N\NC(=O)c1cc(C2CC2)nc2ccccc12)c1ccc(O)cc1O | n | u | n | n | n | n
O=C1CS/C(=N/N=C2CCCC2)N1 | n | n | n | n | n | n
SMILES | Efflux pump inh | Bfl-1 A1 inh | Mot1-301 SUMO | VLA-4 inh | ALR inh | AHR act
S=C(N=Nc1ccccc1)NNc1ccccc1 | n | n | n | n | 99 | 53
COC(=O)c1c(C)[nH]c(C)c1C(=O)c1ccccc1Cc1ccccc1 | n | n | n | n | n | n
COc1ccc(Cl)cc1N1C(=O)CC(Sc2ccccc2N)C1=O (centres undefined) | n | n | n | n | n | n
S=C(NCc1ccc2[nH]c3c(c2c1)CCCC3)Nc1ccccc1Cl | n | x | n | n | n | 58.3
O=C(O)c1cccc(NC(=S)NC(=O)c2cccc(OCc3ccccc3)c2)c1 | n | n | n | n | 98 | n
CCCn1c(SCC(=O)Nc2cccc(F)c2)nc(O)cc1=O | n | n | n | n | 99.4 | n
COc1ccc(OC)c(NC(=O)Cn2nc(C)c3ccccc3c2=O)c1 | n | n | n | n | n | n
CCc1ccc(NC(=O)CCn2c(=O)c3cccn3c3ccccc32)cc1 | n | n | n | n | n | 50
COc1cccc(C2C(C(=O)c3ccco3)=C(O)C(=O)N2CCN(C)C)c1OC (centres undefined) | n | n | 470 | n | n | n
Cc1ccccc1COc1ccc(-c2nn[nH]n2)cc1 | n | n | n | n | n | n

Bioassay records: PubChem, several laboratories
